{"source": "ChEMBL document CHEMBL2218924", "about": "“A broad activity screen in support of a chemogenomic map for kinase signalling research and drug discovery” (Biochem J, 2013)", "data": [{"target": "T1, Tyrosine-protein kinase receptor TYRO3 (Homo sapiens) (UniProt Q06418)", "T1 sequence (whole entry)": "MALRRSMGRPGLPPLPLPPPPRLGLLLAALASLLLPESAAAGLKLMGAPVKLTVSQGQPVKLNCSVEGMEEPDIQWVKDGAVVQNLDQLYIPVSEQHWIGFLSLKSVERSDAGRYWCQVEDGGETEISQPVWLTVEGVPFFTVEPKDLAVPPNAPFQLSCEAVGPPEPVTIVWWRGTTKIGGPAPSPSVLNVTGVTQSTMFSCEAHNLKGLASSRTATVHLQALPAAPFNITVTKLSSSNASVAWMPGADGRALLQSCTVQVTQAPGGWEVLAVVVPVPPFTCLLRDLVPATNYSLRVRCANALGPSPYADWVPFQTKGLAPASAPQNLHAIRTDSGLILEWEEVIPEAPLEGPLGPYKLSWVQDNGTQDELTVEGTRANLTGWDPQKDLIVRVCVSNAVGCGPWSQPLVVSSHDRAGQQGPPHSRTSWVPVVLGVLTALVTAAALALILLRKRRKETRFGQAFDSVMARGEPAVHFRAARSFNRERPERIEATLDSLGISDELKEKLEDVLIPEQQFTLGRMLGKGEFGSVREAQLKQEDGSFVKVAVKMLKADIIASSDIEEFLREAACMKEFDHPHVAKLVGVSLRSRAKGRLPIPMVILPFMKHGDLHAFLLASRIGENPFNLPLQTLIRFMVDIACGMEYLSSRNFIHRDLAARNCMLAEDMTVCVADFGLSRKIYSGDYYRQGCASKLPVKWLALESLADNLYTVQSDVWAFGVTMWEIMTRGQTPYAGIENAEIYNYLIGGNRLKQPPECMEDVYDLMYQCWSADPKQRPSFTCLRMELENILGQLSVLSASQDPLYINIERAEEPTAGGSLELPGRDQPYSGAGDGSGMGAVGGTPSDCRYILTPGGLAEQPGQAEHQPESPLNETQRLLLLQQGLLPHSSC", "settings": "at 1 µM", "units": {"residual activity": "%"}, "values": [{"smiles": "COc1ccc2c(c1)c(C1=C(c3c[nH]c4ccccc34)C(=O)NC1=O)cn2CCCN(C)C", "residual activity": 79}, {"smiles": "Nc1nc(Nc2ccc(S(N)(=O)=O)cc2)nn1C(=O)c1c(F)cccc1F", "residual activity": 81}, {"smiles": "CCCCc1c(-c2ccc(OC)cc2)[nH]c2nccnc12", "residual activity": 107}, {"smiles": "CCN(CC)CCNC(=O)c1c(C)[nH]c(/C=C2\\C(=O)Nc3ccc(Cl)cc32)c1C", "residual activity": 24}, {"smiles": "CN([C@@H](Cc1ccc(OS(=O)(=O)c2cccc3cnccc23)cc1)C(=O)N1CCN(c2ccccc2)CC1)S(=O)(=O)c1cccc2cnccc12", "residual activity": 118}, {"smiles": "CC(C)N(CCC(=O)c1ccc2ccccc2c1)Cc1ccccc1", "residual activity": 84}, {"smiles": "N#C/C(=C1/Nc2ccccc2S1)c1ccnc(NCCc2cccnc2)n1", "residual activity": 97}, {"smiles": "CN(C)S(=O)(=O)c1ccc2c(c1)/C(=C/c1cc3c([nH]1)CCCC3)C(=O)N2", "residual activity": 67}, {"smiles": "O=C(c1cc2cc(O)ccc2[nH]1)c1cc2cc(O)ccc2[nH]1", "residual activity": 39}, {"smiles": "COc1cc2nccc(Oc3ccc(NC(=O)Nc4cc(C)on4)c(Cl)c3)c2cc1OC", "residual activity": 10}, {"smiles": "Oc1cccc(-c2nc(N3CCOCC3)c3oc4ncccc4c3n2)c1", "residual activity": 82}, {"smiles": "COc1ccc(CNC(=O)Nc2ncc([N+](=O)[O-])s2)cc1", "residual activity": 106}]}, {"target": "T1, Tyrosine-protein kinase receptor TYRO3 (Homo sapiens)", "settings": "at 10 µM", "units": {"residual activity": "%"}, "values": [{"smiles": "O=S(=O)(c1cccc2cnccc12)N1CCCNCC1", "residual activity": 123}, {"smiles": "COc1ccc2c(c1)c(C1=C(c3c[nH]c4ccccc34)C(=O)NC1=O)cn2CCCN(C)C", "residual activity": 76}, {"smiles": "Nc1nc(Nc2ccc(S(N)(=O)=O)cc2)nn1C(=O)c1c(F)cccc1F", "residual activity": 28}, {"smiles": "CCCCc1c(-c2ccc(OC)cc2)[nH]c2nccnc12", "residual activity": 105}, {"smiles": "CCN(CC)CCNC(=O)c1c(C)[nH]c(/C=C2\\C(=O)Nc3ccc(Cl)cc32)c1C", "residual activity": -1}, {"smiles": "N#C/C(=C1/Nc2ccccc2S1)c1ccnc(NCCc2cccnc2)n1", "residual activity": 74}, {"smiles": "CN(C)S(=O)(=O)c1ccc2c(c1)/C(=C/c1cc3c([nH]1)CCCC3)C(=O)N2", "residual activity": 69}, {"smiles": "COc1cc2c(cc1OC)-c1n[nH]c(Nc3cccc(F)c3)c1C2", "residual activity": 50}, {"smiles": "O=C1Nc2ccccc2/C1=C\\c1c(Cl)[nH]c2ccccc12", "residual activity": 67}, {"smiles": "O=C(c1cc2cc(O)ccc2[nH]1)c1cc2cc(O)ccc2[nH]1", "residual activity": 2}, {"smiles": "COc1cc2nccc(Oc3ccc(NC(=O)Nc4cc(C)on4)c(Cl)c3)c2cc1OC", "residual activity": 8}, {"smiles": "Oc1cccc(-c2nc(N3CCOCC3)c3oc4ncccc4c3n2)c1", "residual activity": 93}, {"smiles": "N#Cc1c(NC(=O)c2cccc3ccccc23)sc2c1CCCC2", "residual activity": 92}, {"smiles": "COc1ccc(CNC(=O)Nc2ncc([N+](=O)[O-])s2)cc1", "residual activity": 108}]}]}
